Compounds with a hit are over-represented: about 7% of the library has one in this group of screens.
PLK1 PBD block – blocks phosphopeptide binding to human PLK1 polo-box domain; Plk1 PBD binding of FITC phosphopeptide, fluorescence polarization; actives 2.8% (n = 360,000); Potency, µM, inactives show max response, negative = inhibition, hits mostly inhibitors; further: potency means the concentration at half of the fitted maximal effect; series mostly up to about 57 µM; on the % scale 0 is the no-effect control and ±100 the full control effect; nearly all actives have a fitted effect of over 65% in size
BAZ2B block – BAZ2B (human) inhibition. Q9UIF8. AlphaScreen BAZ2B-H3K14Ac peptide displacement. Potency, µM (series often up to 114 µM), inactives show at the top dose activity change, negative = inhibition, most hits filed as inhibitors. actives 4.4% (n = 360,000); further: potency means the concentration at half of the fitted maximal effect; on the % scale 0 is the no-effect control and ±100 the full control effect; nearly all actives have a fitted effect of over 60% in size
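Multi-concentration screen (max 110 uM) measuring displacement of acetylated histone H3 peptide from BAZ2B by AlphaScreen, using 50 nM protein, 50 nM peptide and 10 ug/mL streptavidin donor plus Ni-chelate acceptor beads.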
HP1b chromo inh – blocks HP1-beta chromodomain binding to methylated histone tails | P83916 | Potency, µM (highest dose often 114 µM), without a hit: at the top dose activity change, negative = inhibition, usual class: inhibitors | AID 540317 | actives 0.56% (n = 390,000) | AlphaScreen HP1-beta / biotin-H3K9me3 peptide binding; further: potency means the concentration at half of the fitted maximal effect; nearly all actives have a fitted effect of over 70% in size
Target sequence (P83916 whole entry, looked up): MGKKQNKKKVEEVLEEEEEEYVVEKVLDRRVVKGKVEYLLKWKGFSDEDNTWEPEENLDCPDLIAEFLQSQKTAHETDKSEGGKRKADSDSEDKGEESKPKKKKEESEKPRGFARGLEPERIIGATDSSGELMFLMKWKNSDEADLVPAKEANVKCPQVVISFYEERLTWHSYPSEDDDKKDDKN
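Compound inhibition of the preformed complex between 50 nM HP1-beta and 50 nM biotinylated H3K9me3 peptide was read by AlphaScreen. Buffer was PBS pH 7.4 with 0.01% Tween-20. Incubations ran 30 min at room temperature, with 10 ug/mL donor/acceptor beads.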
PI5P4Ka inh – PI5P4K alpha (human) kinase inhibition; P48426; PI5P4Kalpha enzyme, ADP-Glo luminescence, 60 min; stronger effect = lower value; max response, %; actives 1.2% (n = 330,000); active means max response of -50% or lower; inconclusive means between -30% and -50%; inactive means -30% or higher; further: value at the top dose of about 77 µM; on the % scale 0 is the no-effect control and ±100 the full control effect
Target sequence (P48426 whole entry, looked up): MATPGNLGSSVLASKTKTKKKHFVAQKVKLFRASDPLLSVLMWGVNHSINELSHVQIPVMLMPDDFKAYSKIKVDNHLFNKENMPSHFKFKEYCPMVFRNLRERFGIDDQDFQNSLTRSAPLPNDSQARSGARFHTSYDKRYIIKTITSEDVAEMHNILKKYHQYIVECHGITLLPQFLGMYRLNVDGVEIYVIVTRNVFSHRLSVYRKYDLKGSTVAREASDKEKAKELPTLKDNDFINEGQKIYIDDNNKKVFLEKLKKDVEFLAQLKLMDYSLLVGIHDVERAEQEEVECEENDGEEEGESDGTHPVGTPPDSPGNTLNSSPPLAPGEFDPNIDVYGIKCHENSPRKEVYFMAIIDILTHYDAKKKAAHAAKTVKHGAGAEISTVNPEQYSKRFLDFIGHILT
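Human PI5P4Kalpha with substrate in 0.038 M HEPES pH 7.4, 0.28 mM EGTA, 0.1% CHAPS, 5% DMSO; reaction started with 5 microM ATP (final), 60 min at room temperature. ADP formed read by ADP-Glo luminescence.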
GCN5L2 inh – blocks human GCN5L2 histone acetyltransferase | Q92830 | GCN5L2 HAT assay, ThioGlo1 CoA-SH fluorescence | Potency, µM (top dose mostly 58.9 µM), inactives show at the highest dose activity change, negative = inhibition, actives largely listed as inhibitors | actives 0.21% (n = 390,000); further: potency means the concentration at half of the fitted maximal effect; on the % scale 0 is the no-effect control and ±100 the full control effect
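GCN5L2 (20nM final) in 50mM HEPES, 0.1mM EDTA pH 7.5, 0.01% Tween-20 was preincubated 15 min at room temperature with compound, then given ThioGlo1 (50uM), H3(1-25) peptide (75uM) and acetyl-CoA (70uM); CoA-thiol fluorescence (Ex340/Em540) was read at 0 and 20 min.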
JMJD2A Tudor – inhibitors of human JMJD2A Tudor domain; AID 504339; AlphaScreen JMJD2A-Tudor / H3K4me3 peptide binding; Potency, µM (doses to about 114 µM), for inactives: at the highest dose activity change, negative = inhibition, hits mostly inhibitors; actives 4.4% (n = 390,000); O75164; further: potency means the concentration at half of the fitted maximal effect; on the % scale 0 is the no-effect control and ±100 the full control effect; nearly all actives have a fitted effect of over 50% in size
The depositor's hits bear a star; ? = inconclusive; nt = no result shown; ! = a repeat was not active; [ ] = remark or other dose. Unless noted, the call rests on the fitted dose curve; in most records, active means well fitted curve in the direction sought with a large enough effect; inconclusive means small, poorly fitted or top-dose-only effect, or another doubt; inactive means no such curve, though single readings can be large; an effect the other way counts as inactive or inconclusive.

SMILES | PLK1 PBD block | BAZ2B block | HP1b chromo inh | PI5P4Ka inh | GCN5L2 inh | JMJD2A Tudor
COc1ccccc1-n1cnnc1SCC(=O)Nc1cc(C(C)(C)C)nn1-c1ccccc1 | 3.36µM* | -1.3% | -8.1% | -20.6 | -8.9% | -28.2%[11.4 µM]
Cc1cc(C)nc(SCSc2nc(C)cc(C)n2)n1 | -21.3% | 7.4% | 14.3% | 4.1 | 5.0% | -7.1%
CCCCCC(=O)N1CC2(CC(c3cccc(NC(=O)[C@@H]4CCC(=O)N4)c3)=NO2)C[C@@H]1C(N)=O (some centres undefined) | -13.2% | 1.2% | 13.4% | -2.5 | -8.3% | -24.5%
O=C(CCCc1nc2ccccc2s1)Nc1ccccc1 | 5.1% | -14.1% | 56.5% | 1.0 | -6.6% | -6.2%
COc1ccc(/C=C2\SC(=S)N(CCC(=O)NCCCn3ccnc3)C2=O)cc1 | 2.1% | 25.1µM* | 44.1% | 2.1 | -7.3% | 16.3%
S=c1[nH]nc(-c2cc(-c3ccccc3)n[nH]2)n1/N=C/c1cccc(Cl)c1 | ? | 50.1µM* | ? | -15.3 | -21.2% | 39.8µM*
O=C(CCc1ccccn1)N1CCCC(Nc2cccc(F)c2)C1 (centres undefined) | -16.0% | -2.7% | 29.1% | -0.5 | -3.0% | 7.08µM*
CN(C)c1cccc2c(/C=N/O)ccc(N(C)C)c12 | -15.9% | -14.9% | -11.1% | 3.4 | -5.1% | -17.4%
COc1ccc(NC(=O)/C(C#N)=C/c2ccc(Br)o2)cc1 | -15.6% | 50.1µM* | -0.2% | nt | -6.6% | ?
O=C(CCS(=O)(=O)c1cc2c(cc1Cl)NC(=O)CO2)NCCc1ccccc1 | -10.5% | -12.7% | 29.1% | 1.5 | -14.7% | -22.1%
CCS(=O)(=O)c1ccc2c(c1)N(S(=O)(=O)c1ccc(OC)cc1)CC(C(=O)O)O2 (centres undefined) | -5.2% | -36.2%[57.1 µM] | 34.2% | -1.2 | 2.6% | -13.9%
COc1ccc(S(=O)(=O)N2CCN(Cc3ccc4c(c3)OCO4)CC2)cc1 | -6.9% | ? | 18.1% | -5.2 | -2.1% | -27.3%
O=C(c1ccc(-c2ccc(Cl)cc2)o1)N1CCN(S(=O)(=O)c2cccs2)CC1 | -3.6% | -36.6% | 9.6% | 1.0 | -12.2% | -18.9%
C=CCn1c(SCn2nnc3ccccc3c2=O)nc2scc(-c3cccs3)c2c1=O | 1.1% | -34.5% | 16.8% | nt | -6.2% | -14.1%
O=c1[nH]cc(COCC(F)CCl)c(=O)[nH]1 (centres undefined) | -4.1% | 1.8% | 23.9% | 0.9 | -16.6% | -6.1%
Cc1sc(NC(=O)C2CCCCC2C(=O)O)c(C(N)=O)c1-c1ccc(C(C)(C)C)cc1 (centres undefined) | 21.2µM* | ? | -30.7% | 0.5 | -11.7% | -19.3%
O=S(=O)(NCCc1cn(S(=O)(=O)c2ccccc2)c2ccccc12)c1ccccc1 | nt | nt | 0.3% | nt | nt | 50.1µM*
O=S(=O)(NCc1ccc(F)cc1)c1ccc2[nH]c3c(c2c1)CCCCC3 | nt | -26.1%[57.1 µM] | ? | nt | 6.8% | 44.7µM*
CCCCN(C=O)c1c(CC)nc2ccc(C(=O)N3CCN(C(=O)c4ccco4)CC3)cn12 | -1.5% | nt | nt | 1.7 | nt | nt
CCOC(=O)c1c(-c2ccccc2)oc2ccc(O)c(CN3CCOCC3)c12 | 11.9µM* | 4.9% | 24.6% | -26.4 | -12.1% | -22.1%[11.4 µM]
Cc1cc2c(cc1S(=O)(=O)CCC(=O)N(C)Cc1ccccc1)OCC(=O)N2 | -24.9% | 12.6µM*! | ? | -0.4 | ? | 20µM*!
Nc1ccc(Oc2ccccc2-c2ccccc2)cc1 | -10.2% | nt | ? | 22.9 | nt | 50.1µM*
COc1ccc(NC(=O)CN2C(=O)CCc3cc(S(=O)(=O)N4CCOCC4)ccc32)cc1Cl | nt | -21.8% | 16.9% | nt | -1.9% | -6.3%
COc1ccc(-c2nc3c(c(SCC(=O)N4CCCCC4)n2)Cc2cc(Cl)ccc2O3)cc1 | nt | 1.0% | 51.0% | nt | 1.6% | -10.3%
Cc1ccc(NC2CCCN(C(=O)CSc3ccccn3)C2)cc1C (centres undefined) | 23.8µM* | ? | -24.3% | -6.0 | -6.3% | ?
SMILES | PLK1 PBD block | BAZ2B block | HP1b chromo inh | PI5P4Ka inh | GCN5L2 inh | JMJD2A Tudor
CCOc1ccc(/C=C2/C(=N)N3OC(C)=CC3=NC2=O)cc1OC | 21.2µM* | -3.2% | -7.1% | -18.6 | -10.0% | -17.5%
Cc1cc(C)c2c(N)c(C(=O)N3CCN(c4ncccn4)CC3)sc2n1 | ? | -1.5% | 45.6% | -12.1 | -5.1% | 39.8µM*
Cc1ccc(Cl)cc1N1CCN(C(=O)Cn2ncc3c([nH]c4ccccc43)c2=O)CC1 | nt | 1.4% | 3.0% | nt | -4.0% | -14.2%
Cc1c(CCC(=O)O)c(=O)oc2cc3occ(C(C)(C)C)c3cc12 | -23.7% | -2.5% | 18.4% | 2.9 | -11.2% | -1.7%
CC(=O)NS(=O)(=O)c1cccnc1Nc1ccc(Cl)c(Cl)c1 | 9.47µM* | -5.3% | -2.4% | ? | -4.5% | -2.7%[11.4 µM]
Cc1cccc(N2CCN(C(=O)CS(=O)(=O)Cc3nc(-c4ccccc4C)oc3C)CC2C)c1 (centres undefined) | nt | ? | 1.2% | nt | -13.0% | -32.0%
CCOC(=O)C(=CN=C(N)Nc1nc2ccccc2o1)C(=O)OCC | -12.9% | 2.7% | 36.6% | 2.9 | -6.2% | -8.9%
COC(=O)Nc1ccc(S(=O)(=O)N2CCC(C)CC2)cc1 | -2.8% | 10.8% | 18.2% | nt | -9.4% | -9.2%
Cc1nc2ccc(C(=O)N3CCC(O)(Cc4ccccc4)CC3)cn2c1N(C)C(=O)CCc1ccccc1 | 2.9% | nt | nt | 6.4 | nt | nt
CCOC(=O)C1=C(C)N=c2s/c(=C\c3cccc(OCC(=O)O)c3)c(=O)n2C1c1ccccc1OC (centres undefined) | 0.0% | 50.1µM* | -13.6% | 3.8 | -2.1% | ?
CC(=O)Nc1ccc(NC(=O)c2nccnc2C(=O)O)cn1 | -6.9% | 50.1µM* | 11.1% | 0.0 | -2.4% | -9.1%
CCC(C)NCCCOc1ccc([N+](=O)[O-])cc1 (centres undefined) | -6.1% | ? | -18.7% | -0.3 | -3.6% | 79.4µM*
O=C(c1cccs1)n1nc(-c2ccccc2)nc1NCc1ccco1 | 26.7µM* | 2.6% | -8.4% | -10.4 | 0.2% | ?
Cc1ccc(C)c(NC(=O)CN2C(=O)CCc3cc(S(=O)(=O)N4CCCCC4)ccc32)c1 | nt | -15.1% | 25.5% | nt | -10.5% | 2.3%
Cc1ccc(S(=O)(=O)Nc2ccc(N(C)C)cc2)cc1 | -8.5% | 35.5µM* | ? | -2.5 | -1.8% | 56.2µM*
COc1ccc(-n2ncc3c(N4CCN(c5cccc(C)c5)C(C)C4)ncnc32)cc1 (centres undefined) | nt | 1.5% | 46.8% | nt | -0.9% | -29.0%
O=C1C=C(C2CCCCC2)C(=O)c2ccccc21 | -6.2% | nt | ? | 8.4 | nt | 39.8µM*
O=C(N/C(=C/c1cccc(Br)c1)c1nc(=S)[nH][nH]1)c1ccccc1 | -4.6% | ? | ? | 0.4 | 15.4% | ?
COc1ccc(C(=O)CSc2nnc(-c3ccco3)n2C)cc1 | -12.5% | 4.9% | 31.7% | nt | 0.2% | -8.8%
